According to PubChem BioAssay (EPA / NIEHS):
The source made the active and inactive calls. Rule for the calls: active = hit-call score of the fitted dose curve at least 0.9, where 1 is the maximum; inactive = score below 0.9.

Tests used:
[1] = read-out: urokinase plasminogen activator (uPA), PLAU (gene 5328); assay: BSK_KF3CT_uPA: BioMAP Diversity Plus: KF3CT Assay for urokinase plasminogen activator (uPA) Biomarker Activity (AID 2283075); settings: primary human keratinocytes with fibroblasts; actives raise or lower the signal
How it was run: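 Human keratinocyte plus foreskin fibroblast primary co-culture exposed to chemical for 24 h. uPA levels were quantified by ELISA, and activity was fitted bidirectionally against a DMSO negative-control baseline.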

CD40, CD40 (gene 958) [2] = assay: BSK_LPS_CD40: BioMAP Diversity Plus: LPS Assay for CD40 Biomarker Activity (AID 2283076); settings: primary human HUVEC with PBMC; actives raise or lower the signal
How it was run: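 In the LPS system of human endothelial cells with peripheral blood mononuclear cells, CD40 levels were read by ELISA 24 h post-treatment. Signal changes in either direction were fitted against the DMSO baseline, with parallel SRB protein staining.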

[3] = read-out: E-selectin (Homo sapiens) (UniProt P16581); assay: BSK_LPS_Eselectin: BioMAP Diversity Plus: LPS Assay for Eselectin Biomarker Activity (AID 2283077); settings: primary human HUVEC with PBMC; actives raise or lower the signal
How it was run: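 E-selectin ELISA on LPS-stimulated endothelial cell/PBMC co-cultures, read 24 h post-treatment; gains and losses fitted against DMSO. Parallel SRB staining (0.1% SRB after 10% TCA fixation, 560 nm) flags overt cytotoxicity.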

[4] = read-out: Interleukin-8 (IL8), CXCL8 (gene 3576); assay: BSK_LPS_IL8: BioMAP Diversity Plus: LPS Assay for Interleukin-8 (IL8) Biomarker Activity (AID 2283078); settings: primary human HUVEC with PBMC; actives raise or lower the signal
How it was run: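 ELISA read-out of IL-8 after 24 h chemical treatment of LPS-activated endothelial/PBMC human primary co-cultures. Changes either up or down relative to DMSO; overt cytotoxicity checked by sulforhodamine B staining in parallel wells.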

[5] = BSK_LPS_SRB: Viability Assessment in the BioMAP Diversity Plus: LPS Assay (AID 2283079); settings: primary human HUVEC with PBMC;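 note: total protein by sulforhodamine B absorbance as a cytotoxicity measure; measured one day after compound addition; fitted in both directions against DMSO so loss or gain of signal counts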
How it was run: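 SRB viability endpoint: cells fixed with 10% TCA, stained with 0.1% SRB, read at 560 nm, 24 h post-dose. HUVEC/PBMC co-culture; signal change in either direction scored relative to DMSO.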

[6] = read-out: Interleukin-1 alpha (IL1a), IL1A (gene 3552); assay: BSK_LPS_IL1a: BioMAP Diversity Plus: LPS Assay for Interleukin-1 alpha (IL1a) Biomarker Activity (AID 2283080); settings: primary human HUVEC with PBMC; actives raise or lower the signal
How it was run: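 Readout is IL-1a level by ELISA, 24 h post-dose, fitted as gain or loss relative to DMSO. System: LPS-activated human primary co-culture of vascular endothelium and peripheral blood mononuclear cells, with parallel SRB total-protein cytotoxicity.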

[7] = read-out: Monocyte Chemoattractant Protein-1 (MCP1), CCL2 (gene 6347); assay: BSK_LPS_MCP1: BioMAP Diversity Plus: LPS Assay for Monocyte Chemoattractant Protein-1 (MCP1) Biomarker Activity (AID 2283081); settings: primary human HUVEC with PBMC; actives raise or lower the signal
How it was run: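 Secreted MCP-1 read by ELISA at 24 h post-dosing in an LPS-activated co-culture of endothelial cells with peripheral blood mononuclear cells. Fits run in both directions, DMSO as baseline; parallel SRB staining tracks overt cytotoxicity.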

[8] = BSK_LPS_PGE2: BioMAP Diversity Plus: LPS Assay for Prostaglandin E2 (PGE2) Biomarker Activity (AID 2283082); settings: primary human HUVEC with PBMC; actives raise or lower the signal;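 for AC50: secreted prostaglandin E2 measured by ELISA in LPS-stimulated co-culture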
How it was run: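 Endpoint derived from bidirectional curve fitting versus DMSO of ELISA-measured PGE2 in LPS-stimulated human primary vascular co-culture (HUVEC with PBMC) harvested at 24 h.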

[9] = read-out: Macrophage colony-stimulating factor (MCSF), CSF1 (gene 1435); assay: BSK_LPS_MCSF: BioMAP Diversity Plus: LPS Assay for Macrophage colony-stimulating factor (MCSF) Biomarker Activity (AID 2283083); settings: primary human HUVEC with PBMC; actives raise or lower the signal
How it was run: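 Bidirectional fitting against DMSO was applied to M-CSF levels read by ELISA at 24 h post-dose. The system pairs human umbilical vein endothelium with peripheral blood mononuclear cells; parallel SRB staining tracked cytotoxicity.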

[10] = read-out: Tissue Factor, F3 (gene 2152); assay: BSK_LPS_TissueFactor: BioMAP Diversity Plus: LPS Assay for Tissue Factor Biomarker Activity (AID 2283084); settings: primary human HUVEC with PBMC; actives raise or lower the signal
How it was run: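 Compound was added to an endothelial cell/PBMC co-culture, and after 24 h tissue factor (CD142) was read by ELISA. Gain or loss of signal was fitted against a DMSO baseline, and parallel SRB staining (560 nm) tracked overt cytotoxicity.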

[11] = read-out: Tumor necrosis factor (Homo sapiens) (UniProt P01375); assay: BSK_LPS_TNFa: BioMAP Diversity Plus: LPS Assay for Tumour Necrosis Factor alpha (TNFa) Biomarker Activity (AID 2283085); settings: primary human HUVEC with PBMC; actives raise or lower the signal
How it was run: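 Primary human vascular co-culture of HUVEC and PBMC; TNFa ELISA 24 h after treatment, analysed as increase or decrease relative to DMSO control.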

[12] = read-out: Vascular cell adhesion molecule 1 (VCAM1), VCAM1 (gene 7412); assay: BSK_LPS_VCAM1: BioMAP Diversity Plus: LPS Assay for Vascular cell adhesion molecule 1 (VCAM1) Biomarker Activity (AID 2283086); settings: primary human HUVEC with PBMC; actives raise or lower the signal
How it was run: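 Primary human vascular co-culture (umbilical vein endothelium plus PBMC) stimulated with LPS received chemical; 24 h later VCAM-1 was read by ELISA. Overt cytotoxicity was assessed by sulforhodamine B staining of parallel cultures at the same time point.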

CD38, CD38 (gene 952) = assay: BSK_SAg_CD38: BioMAP Diversity Plus: SAg Assay for CD38 Biomarker Activity (AID 2283087); settings: primary human HUVEC with PBMC; actives raise or lower the signal
How it was run: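 Fluorescence ELISA of cell-surface CD38 served as the read-out, with either increase or decrease fitted against DMSO controls. Cells were a human umbilical vein endothelium plus PBMC co-culture under SEB/TSST-1 stimulation, measured 24 h after dosing.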

CD40, CD40 (gene 958) [13] = assay: BSK_SAg_CD40: BioMAP Diversity Plus: SAg Assay for CD40 Biomarker Activity (AID 2283088); settings: primary human HUVEC with PBMC; actives raise or lower the signal
How it was run: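 CD40 is measured by fluorescence ELISA in an endothelial/PBMC primary human co-culture at 24 h post-dose. Fitting is bidirectional, DMSO baseline. Parallel SRB staining (560 nm) flags cytotoxicity.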

CD69, CD69 (gene 969) = assay: BSK_SAg_CD69: BioMAP Diversity Plus: SAg Assay for CD69 Biomarker Activity (AID 2283089); settings: primary human HUVEC with PBMC; actives raise or lower the signal;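 for AC50: cell surface CD69 protein quantified by ELISA with fluorescence detection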
How it was run: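 Endothelial/PBMC co-culture; chemical added; 24 h incubation; CD69 ELISA with fluorescence detection; bidirectional fit vs DMSO.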

[14] = read-out: Monocyte Chemoattractant Protein-1 (MCP1), CCL2 (gene 6347); assay: BSK_SAg_MCP1: BioMAP Diversity Plus: SAg Assay for Monocyte Chemoattractant Protein-1 (MCP1) Biomarker Activity (AID 2283090); settings: primary human HUVEC with PBMC; actives raise or lower the signal
How it was run: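 MCP-1 levels in the endothelial–PBMC SAg co-culture were quantified by ELISA at 24 h post-dosing; both increases and decreases versus DMSO scored. Cytotoxicity monitored by SRB total protein in parallel cultures.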

[15] = read-out: E-selectin (Homo sapiens) (UniProt P16581); assay: BSK_SAg_Eselectin: BioMAP Diversity Plus: SAg Assay for Eselectin Biomarker Activity (AID 2283091); settings: primary human HUVEC with PBMC; actives raise or lower the signal
How it was run: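 Cell-surface E-selectin is read by ELISA at 24 h in the SAg co-culture of HUVEC and PBMC. Curves are fitted in both directions relative to DMSO. Parallel SRB total-protein staining tracks overt toxicity.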

[16] = read-out: Monokine induced gamma interferon (MIG), CXCL9 (gene 4283); assay: BSK_SAg_MIG: BioMAP Diversity Plus: SAg Assay for Monokine induced gamma interferon (MIG) Biomarker Activity (AID 2283092); settings: primary human HUVEC with PBMC; actives raise or lower the signal
How it was run: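 Measures CXCL9 protein by ELISA in a human vascular primary-cell co-culture (umbilical vein endothelium with PBMC) 24 h after chemical addition. Activity is scored up or down from the DMSO control.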

[17] = read-out: Interleukin-8 (IL8), CXCL8 (gene 3576); assay: BSK_SAg_IL8: BioMAP Diversity Plus: SAg Assay for Interleukin-8 (IL8) Biomarker Activity (AID 2283094); settings: primary human HUVEC with PBMC; actives raise or lower the signal
How it was run: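 In this co-culture of human umbilical vein endothelium with peripheral blood mononuclear cells, IL-8 is assayed by ELISA at 24 h. DMSO serves as baseline for bidirectional curve fitting.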

[18] = BSK_SAg_PBMCCytotoxicity: PBMC Cytotoxicity Assessment in the BioMAP Diversity Plus: SAg Assay (AID 2283093); settings: primary human HUVEC with PBMC;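 note: PBMC viability measured as Alamar Blue reduction fluorescence at 546/580 nm; fitted both ways against DMSO so a hit may be loss or gain of signal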;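 for AC50: PBMC superantigen activated with SEB plus TSST-1 one hour after compound addition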
How it was run: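 Human umbilical vein endothelial cells co-cultured with PBMC; PBMC (75,000/well) pre-treated with compound 1 h, then activated with SEB and TSST-1 (20 ng/mL final each) for 90 h. Alamar Blue added 6 h, fluorescence 546/580 nm; bidirectional fit versus DMSO.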

Measured: AC50

Sequence of E-selectin (Homo sapiens) (P16581 whole entry, looked up): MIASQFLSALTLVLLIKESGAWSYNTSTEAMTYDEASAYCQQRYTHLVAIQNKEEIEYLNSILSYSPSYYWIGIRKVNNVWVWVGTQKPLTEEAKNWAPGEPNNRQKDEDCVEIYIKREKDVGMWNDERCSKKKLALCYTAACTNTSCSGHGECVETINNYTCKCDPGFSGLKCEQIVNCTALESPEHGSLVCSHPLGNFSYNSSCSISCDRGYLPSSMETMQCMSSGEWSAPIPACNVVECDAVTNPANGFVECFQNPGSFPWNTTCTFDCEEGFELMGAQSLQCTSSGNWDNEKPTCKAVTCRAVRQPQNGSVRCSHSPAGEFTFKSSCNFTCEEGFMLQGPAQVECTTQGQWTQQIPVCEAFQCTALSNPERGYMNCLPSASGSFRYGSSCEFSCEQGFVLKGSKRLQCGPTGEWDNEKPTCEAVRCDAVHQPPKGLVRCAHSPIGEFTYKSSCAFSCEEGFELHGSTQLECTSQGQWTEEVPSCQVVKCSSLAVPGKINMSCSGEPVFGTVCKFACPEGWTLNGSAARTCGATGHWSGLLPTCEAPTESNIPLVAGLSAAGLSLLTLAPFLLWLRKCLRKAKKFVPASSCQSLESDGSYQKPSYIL
Sequence of Tumor necrosis factor (Homo sapiens) (P01375 whole entry, looked up): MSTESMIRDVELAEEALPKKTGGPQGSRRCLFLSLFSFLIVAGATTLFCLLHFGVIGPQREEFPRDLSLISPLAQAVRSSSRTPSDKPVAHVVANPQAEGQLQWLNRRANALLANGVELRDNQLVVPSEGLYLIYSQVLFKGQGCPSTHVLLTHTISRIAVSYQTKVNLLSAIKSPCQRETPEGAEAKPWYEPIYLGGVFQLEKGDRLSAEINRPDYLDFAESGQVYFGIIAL

Oc1c(Cl)cc(Cl)cc1Cl
active: CD40, CD40 (gene 958) [13] 13.3 µM
not listed: [18]
inactive: all other assays above

OC(Cc1ccccc1Cl)(Cn1cncn1)C1(Cl)CC1 (centres undefined)
active: [8] 2.02 µM
inactive: all other assays above

CCC(C)(C#N)N=NC(C)(C#N)CC (centres undefined)
inactive: all assays above

CCCCN(CCCC)C(=S)[S-].CCCCN(CCCC)C(=S)[S-].[Ni+2]
inactive: all assays above

Cc1cc(C(C)(C)c2ccc(O)c(C)c2)ccc1O
active: CD40, CD40 (gene 958) [2] 14.3 µM | [5] 12.5 µM | [8] 4.51 µM | [9] 15.1 µM | CD38, CD38 (gene 952) 14.7 µM | CD40, CD40 (gene 958) [13] 15.4 µM | CD69, CD69 (gene 969) 15.4 µM | [14] 15.9 µM | [15] 14.8 µM | [18] 15.7 µM
inactive: [1] | [3] | [4] | [6] | [7] | [10] | [11] | [12] | [16] | [17]
